Source: PubChem BioAssay (EPA / NIEHS)
Where a structure was tested more than once in an assay, its records may differ in their call. Calls of active or inactive are those of the source. How the source made its calls: active means hit-call score of the fitted dose curve at least 0.9, where 1 is the maximum; inactive means score below 0.9.

Experiment: CCTE_Padilla_ZF_144hpf_TERATOSCORE: (Legacy) CCTE's 144 Hour Post-fertilization zebrafish Assay Teratoscore, Padilla Lab (AID 2283679);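 on AC50: zebrafish embryos with chorions exposed by immersion from 6-8 hpf to 5 dpf with daily renewal; teratogenicity score from eye scoring of death hatching and malformations at 144 hpf; higher score means more developmental defects relative to DMSO baseline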
How it was run: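 Larvae scored by eye at 144 hpf for death, hatching and malformations after a day in clean Hanks'. Before that, daily-renewed exposure at 80 uM (0.4% DMSO, 26C) from roughly 6-8 hpf through 5 dpf, 4 embryos per chemical.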

Compound	AC50	outcome
O=NN(c1ccccc1)c1ccccc1	53.4 µM (active)	–
CCCCCCCCCC[N+](C)(C)CCCCCCCCCC	4.53 µM (active)	–
O=C(O)C(F)(F)C(F)(F)C(F)(F)C(F)(F)C(F)(F)C(F)(F)C(F)(F)C(F)(F)C(F)(F)F	60.2 µM (active)	–
Clc1ccc(C(c2ccccc2Cl)C(Cl)(Cl)Cl)cc1 (stereo unspecified)	16.1 µM (active)	–
Oc1ccc(C(c2ccc(O)cc2)(C(F)(F)F)C(F)(F)F)cc1	18.1 µM (active)	–
c1ccc(-c2ccccc2)cc1	4.5 µM (active)	inactive
CO/C=C(/C(=O)OC)c1ccccc1COc1cccc(C(F)(F)F)n1	0.168 µM (active)	–
Nc1ccc(-c2ccc(N)cc2)cc1	33 µM (active)	–
ClC1=C(Cl)[C@]2(Cl)[C@@H]3[C@@H]4C[C@@H]([C@H]5O[C@@H]45)[C@@H]3[C@@]1(Cl)C2(Cl)Cl	0.345 µM (active)	–
c1cc2ccc3cccc4ccc(c1)c2c34	13.5 µM (active)	–
O=C(NC(=O)c1cc(F)c(F)cc1Cl)Nc1cc(F)ccc1N1CCC(C(=O)O)CC1	31 µM (active)	–
CCC(=O)O[C@H]1CC[C@H]2[C@@H]3CCC4=CC(=O)CC[C@]4(C)[C@H]3CC[C@]12C	79.4 µM (active)	–
C1CC2OC2CC1C1CO1 (stereo unspecified)	77.8 µM (active)	–
ClC1=C(Cl)[C@]2(Cl)[C@@H]3[C@@H](Cl)[C@H]4O[C@H]4[C@@H]3C1(Cl)C2(Cl)Cl	0.547 µM (active)	–
CC1=C2C[C@H]3[C@@H](CC=C4C[C@@H](O)CC[C@@]43C)[C@@H]2CC[C@]12O[C@@H]1C[C@H](C)CN[C@H]1[C@H]2C	0.115 µM (active)	–
